{"source": "PubChem BioAssay AID686978", "about": "(National Center for Advancing Translational Sciences (NCATS), 2013)", "note": "Among all 420,000 compounds or so, about 64,000 (15%) were called active. Roughly 27% stayed inconclusive and do not appear here. Calls come from the whole dose curve; as a rule, active = well fitted inhibition curve with a large enough effect; inconclusive = small, poorly fitted or top-dose-only effect; inactive = flat fitted curve, though single readings scatter. The list is a sample of the results. Where a call stands in place of a potency, no number is given. Potency is the fitted concentration of half-maximal effect."}
{"assay": "qHTS for Inhibitors of human tyrosyl-DNA phosphodiesterase 1 (TDP1): qHTS in cells in absence of CPT; note: nearly all actives have a fitted effect of over 55% in size", "details": "DT40 Tdp1-/- hTDP1 cells, no CPT, ATP luminescence, 48 h; activity change, negative = growth inhibition: at 46.2 µM (top of the series)", "procedure,_shortened": "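Camptothecin absent (DMSO only). Human TDP1-complemented DT40 knockout cells, 400 cells/well, 37 °C for minimum 48 hr; ATP measured via CellTiter-Glo, 30 min dark incubation, luminescence.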"}
{"smiles": "CCC1CCC/C1=N\\NC(=O)c1ccc(Cl)cc1", "note": "(centres undefined)", "Potency": "inactive"}
{"smiles": "Cc1cc(NC(=O)CSc2nc(=O)cc(N)n2-c2ccc(F)cc2)no1", "Potency": "inactive"}
{"smiles": "CCCCN1C(N)=NC[C@@H]1CC1CCCCC1", "Potency": "16.4 µM (active)"}
{"smiles": "CC(=O)NC(=O)c1ccccc1O", "Potency": "inactive"}
{"smiles": "NC(=O)CSc1nc2c(oc3ccccc32)c(=O)n1Cc1ccccc1", "Potency": "inactive"}
{"smiles": "COc1ccc2[nH]c(=O)c(CNc3ccc(C)c(C)c3)cc2c1", "Potency": "8.2 µM (active)"}
{"smiles": "CC(=O)N1CCN(CC(c2ccccc2)c2ccccc2)CC1", "Potency": "inactive"}
{"smiles": "Cc1ccc(C(=O)Cn2cc([N+](=O)[O-])nc2C)cc1", "Potency": "inactive"}
{"smiles": "COc1cccc(N2CC(C(=O)Nc3c(C)cccc3C)CC2=O)c1", "note": "(centres undefined)", "Potency": "inactive"}
{"smiles": "Cc1cccc(N)c1SC1CCCCC1O", "note": "(centres undefined)", "Potency": "inactive"}
{"smiles": "CCOC(=O)c1ccc(N2C(=O)CC(Sc3nc(O)c(CC)c(=O)[nH]3)C2=O)cc1", "note": "(centres undefined)", "Potency": "inactive"}
{"smiles": "O=C(OCc1nc2ccccc2[nH]1)C1CCCCC1", "Potency": "inactive"}
{"smiles": "Cc1nnc(SCC(=O)Nn2cnnc2)s1", "Potency": "inactive"}
{"smiles": "C=Cn1cc[n+](CC(=O)c2ccc(OC)c(OC)c2)c1", "Potency": "inactive"}
{"smiles": "COCCNC(=O)c1ccc(S(=O)(=O)c2ccc(Cl)cc2)c(NC(C)=O)c1", "Potency": "inactive"}
{"smiles": "S=c1[nH]nc(-c2cccs2)n1/N=C/c1cccs1", "Potency": "inactive"}
{"smiles": "Cc1ccc(C(C(=O)NC2CCCC2)N(Cc2ccco2)C(=O)CCC(=O)Nc2ccccn2)cc1", "note": "(centres undefined)", "Potency": "16.4 µM (active)"}
{"smiles": "CC(=O)c1ccc(-c2nnc(CCC(=O)N(C)Cc3cnc4ccccn34)o2)s1", "Potency": "inactive"}
{"smiles": "CC(=O)c1ccccc1NC(=O)COC(=O)C1COc2ccccc2O1", "note": "(centres undefined)", "Potency": "inactive"}
{"smiles": "CC(C)Nc1nnc(SC(C)C(=O)N(C)C2CCCCC2)s1", "note": "(centres undefined)", "Potency": "inactive"}
{"smiles": "CSc1ccc(CCNC(=O)CS(=O)(=O)Cc2nc(-c3ccccc3F)oc2C)cc1", "Potency": "inactive"}
{"smiles": "CCCCCn1c(CCCNC(=O)c2ccccc2OC)nc2ccccc21", "Potency": "18.4 µM (active)"}
{"smiles": "O=C(Nc1cccc(Br)c1)c1ccc2snnc2c1", "Potency": "inactive"}
{"smiles": "CSc1cccc(NC(=S)N(Cc2ccccc2)Cc2ccccn2)c1", "Potency": "20.6 µM (active)"}
{"smiles": "C=CCNC(=O)c1ccccc1NC(=O)c1ccc(Cl)c(S(=O)(=O)Nc2cccc(C)c2C)c1", "Potency": "16.4 µM (active)"}
{"smiles": "CNC(=O)c1sc(NCc2ccccc2OC)nc1C", "Potency": "inactive"}
{"smiles": "CCC(C(=O)NCCC(C)C)N(Cc1ccccc1Cl)C(=O)c1snc(C(N)=O)c1N", "note": "(centres undefined)", "Potency": "inactive"}
{"smiles": "CCOC(=O)c1ccc(NC(=O)Cn2cnc3cc(C)c(C)cc32)cc1", "Potency": "0.517 µM (active)"}
{"smiles": "Cc1occc1C(=O)Nc1nnc(-c2ccncc2)s1", "Potency": "inactive"}
{"smiles": "CCCC1OC23CCCCC2C(C#N)(C#N)C1(C#N)C(=N)O3", "note": "(centres undefined)", "Potency": "5.8 µM (active)"}
{"smiles": "CC(C)NC(=O)NNc1c(Cl)cncc1Cl", "Potency": "inactive"}
{"smiles": "O=C(CCN1C(=O)c2ccccc2C1=O)C1=NN[C@@H]2C(=O)N(c3ccc(F)cc3)C(=O)[C@H]12", "Potency": "inactive"}
{"smiles": "c1ccc(Nc2nc(-c3ccncc3)cs2)nc1", "Potency": "16.4 µM (active)"}
{"smiles": "O=C(Oc1ccccc1Cl)c1ccc(N2CCOCC2)c([N+](=O)[O-])c1", "Potency": "inactive"}
{"smiles": "Cc1ccc(S(=O)(=O)/N=C(/Nc2ccc3[nH]c(=O)[nH]c3c2)c2ccccc2)cc1", "Potency": "inactive"}
{"smiles": "COC(=O)c1sc(SC)c(S(=O)(=O)C(C)C)c1N/N=C(\\C#N)S(=O)(=O)c1ccccn1", "Potency": "inactive"}
{"smiles": "COc1cccc(CC2(CO)CCCN(Cc3nc(-c4cccs4)oc3C)C2)c1", "note": "(centres undefined)", "Potency": "20.6 µM (active)"}
{"smiles": "C/C(=N/NC(=O)CC(=O)N/N=C(\\C)c1ccc([N+](=O)[O-])cc1)c1ccc([N+](=O)[O-])cc1", "Potency": "inactive"}
{"smiles": "CN1c2ccc(Cl)cc2-c2nc(SCC(=O)Nc3cc(F)ccc3F)ncc2S1(=O)=O", "Potency": "23.1 µM (active)"}
{"smiles": "c1ccc2c(Nc3ccncc3)nc(-c3ccoc3)nc2c1", "Potency": "20.6 µM (active)"}
{"smiles": "COc1ccc(C(=O)NC2CC(C)(C)NC(C)(C)C2)cc1OC", "Potency": "inactive"}
{"smiles": "COc1ccc(CCNC(=O)c2ccco2)cc1", "Potency": "inactive"}
{"smiles": "Fc1ccc(Nc2nnns2)cc1", "Potency": "inactive"}
{"smiles": "COc1cccc(N=c2oc3c(C)ncc(CO)c3cc2C(N)=O)c1", "Potency": "inactive"}
{"smiles": "CN1C(=O)c2ccccc2Sc2ccc(NC(=O)Cc3ccc(Cl)cc3)cc21", "Potency": "16.4 µM (active)"}
{"smiles": "C[C@H](C(=O)CC(=O)OC(C)(C)C)[C@H](O)c1ccc(C(F)(F)F)cc1", "Potency": "inactive"}
{"smiles": "Cc1ccc2c(c1)C1CN(C)CCC1N2C(=O)c1ccccc1NS(=O)(=O)c1ccc(F)cc1C", "note": "(centres undefined)", "Potency": "inactive"}
{"smiles": "Cc1ccc(OCc2cc(C(=O)N(C)CCc3ccccc3)no2)cc1C", "Potency": "inactive"}
{"smiles": "O=C1OCC2=C1C(c1ccccc1)CC(=O)N2c1cccc(F)c1", "note": "(centres undefined)", "Potency": "inactive"}
{"smiles": "COC(=O)C1=CO[C@@H](O[C@@H]2O[C@H](CO)[C@@H](O)[C@H](O)[C@H]2O)C2C1C[C@H](O)[C@@H]2C", "note": "(some centres undefined)", "Potency": "inactive"}
{"smiles": "CCc1ccc(-n2nc(C)c3c(C)cc(=O)n(CC(=O)Nc4ccc(F)cc4C)c32)cc1", "Potency": "inactive"}
{"smiles": "NS(=O)(=O)c1ccc(NC2=CC(c3ccc(F)cc3)N(c3ccc(S(N)(=O)=O)cc3)C2=O)cc1", "note": "(centres undefined)", "Potency": "inactive"}
{"smiles": "COc1ccc(-c2ccc3c(c2)C2CC3CCN2CCC#N)cc1", "note": "(centres undefined)", "Potency": "23.1 µM (active)"}
{"smiles": "O=S1(=O)CC(N2CCN(CCO)CC2)CN1C1CCCC1", "note": "(centres undefined)", "Potency": "inactive"}
{"smiles": "C/C=C/C(=O)OCc1csc(CC(=O)Nc2ccccc2C)n1", "Potency": "inactive"}
{"smiles": "Fc1cccc(Cl)c1COc1ccc(-c2nnco2)cc1", "Potency": "inactive"}
{"smiles": "CC(=O)NCCC(=O)Nc1cc(S(=O)(=O)N2CCOCC2)ccc1N1CCOCC1", "Potency": "inactive"}
{"smiles": "COc1ccc(S(=O)(=O)Nc2cccnc2)c(Cl)c1Cl", "Potency": "inactive"}
{"smiles": "COc1ccc(C(=O)NCC[N+](C)(C)C)cc1", "Potency": "inactive"}
{"smiles": "COc1ccc(CCCNC(=O)C2Cc3c(-c4cccc(C(N)=O)c4)ccnc3O2)cc1", "note": "(centres undefined)", "Potency": "16.4 µM (active)"}
{"smiles": "O=S(=O)(NCCc1ccccn1)c1cc(Cl)cc(Cl)c1O", "Potency": "inactive"}
{"smiles": "COc1ccc(C(=O)Nc2nc(-c3ccc(S(=O)(=O)N4CCOCC4)cc3)cs2)cc1", "Potency": "20.6 µM (active)"}
{"smiles": "COc1ccc(Cl)cc1C(=O)OCC(=O)NCc1cccs1", "Potency": "inactive"}
{"smiles": "CN(Cc1ccccc1)CC(O)COc1ccc(CNCc2cc3ccccc3s2)cc1", "note": "(centres undefined)", "Potency": "29.1 µM (active)"}
{"smiles": "CCN1CCN(CCCCOc2ccccc2F)CC1", "Potency": "inactive"}
{"smiles": "O=C1COc2c1ccc(O)c2O", "Potency": "inactive"}
{"smiles": "COCCNC(=O)CCCN1C(=O)c2ccccc2Sc2ncccc21", "Potency": "inactive"}
{"smiles": "COc1cc(OC)cc(C(=O)OCC(=O)Nc2sccc2C(N)=O)c1", "Potency": "18.4 µM (active)"}
{"smiles": "COc1ccc(C2CC(c3cccs3)=NN2c2ccc(F)cc2)cc1OC", "note": "(centres undefined)", "Potency": "inactive"}
{"smiles": "NC(=O)c1oc2ccccc2c1NC(=O)CS(=O)(=O)c1ccccc1", "Potency": "inactive"}
{"smiles": "O=S(=O)(NCc1ccccc1Cl)c1cnc[nH]1", "Potency": "inactive"}
{"smiles": "Cc1ccc(NC(=O)[C@H](Cc2ccccc2)NC(=O)CC[C@H]2O[C@@H](n3ccc(=O)[nH]c3=O)[C@H](O)[C@@H]2O)cc1C", "Potency": "inactive"}
{"smiles": "CCOc1cc(CN2CCCC(CO)(Cc3ccc(F)cc3F)C2)ccc1OC", "note": "(centres undefined)", "Potency": "inactive"}
{"smiles": "COCn1c(C(O)c2ccccc2)cc2ccccc21", "note": "(centres undefined)", "Potency": "inactive"}
{"smiles": "CC1CN(c2nc(Nc3ccccc3)nc(N)c2[N+](=O)[O-])CC(C)O1", "note": "(centres undefined)", "Potency": "14.6 µM (active)"}
{"smiles": "COc1cccc(CNCc2ccc3c(c2)OCO3)c1", "Potency": "inactive"}
{"smiles": "O=C(CSc1nccn1Cc1ccc(Cl)cc1)NCc1ccccc1", "Potency": "29.1 µM (active)"}
{"smiles": "CC1C(=O)C(C)C(c2ccc(O)cc2)NC1c1ccc(O)cc1", "note": "(centres undefined)", "Potency": "inactive"}
{"smiles": "Cc1ccc(C)c(OCCC(=O)OCC(=O)c2ccc3c(c2)NC(=O)CO3)c1", "Potency": "inactive"}
{"smiles": "CN(C)S(=O)(=O)c1ccc(C(=O)NCC(C)(C)N2CCOCC2)cc1", "Potency": "inactive"}
{"smiles": "O=S(=O)(NCCS(=O)(=O)N1CCN(c2ccccc2)CC1)c1ccc(F)cc1", "Potency": "inactive"}
{"smiles": "CN(C)NC(=O)c1csnc1-c1c(Cl)cccc1Cl", "Potency": "inactive"}
{"smiles": "O=C(Nc1ccncc1)c1cc(-c2ccccn2)nc2ccc(Br)cc12", "Potency": "inactive"}
{"smiles": "CC(=O)N1CCc2ccc(N)cc21", "Potency": "inactive"}
{"smiles": "CC(NC(=O)CNC(=O)Cc1cccc2ccccc12)c1ccc(S(N)(=O)=O)cc1", "note": "(centres undefined)", "Potency": "inactive"}
{"smiles": "O=C(Nc1ccc(CSc2ccccc2)cc1)c1ccc(CN2CCOCC2)cc1", "Potency": "inactive"}
{"smiles": "CC(C)Cc1nn2c(=O)cc(O)nc2s1", "Potency": "inactive"}
{"smiles": "Cc1ccccc1NC(=O)CN1C(=O)N/C(=C\\c2cccn2-c2cccc(C(=O)O)c2)C1=O", "Potency": "inactive"}
{"smiles": "CCN(Cc1ccccc1)C(=O)CCS(=O)(=O)c1ccc2c(c1)oc(=O)n2C", "Potency": "inactive"}
{"smiles": "CCN1C[C@@H]2[C@@H]3C(=O)N(Cc4ccccc4)C(=O)[C@@H]3[C@](Cc3ccccc3)(C(=O)OC)N2C1=NC1CCCCC1", "Potency": "16.4 µM (active)"}
{"smiles": "Cc1cc(C)cc(N(CC(=O)Nc2c(C)n(C)n(-c3ccccc3)c2=O)S(C)(=O)=O)c1", "Potency": "inactive"}
{"smiles": "CNC(=O)C[C@H]1C(=O)N(c2ccc(OC)cc2)C[C@@H]1Cc1ccccc1", "Potency": "inactive"}
{"smiles": "O=C(CSc1ccc(C(F)(F)F)cc1[N+](=O)[O-])NCCOc1ccccc1", "Potency": "inactive"}
{"smiles": "CS(=O)(=O)N1CCN(C(=O)CSc2ccccc2)CC1", "Potency": "inactive"}
{"smiles": "CC(C)(C)Cc1nnc(NC(=O)c2cc(-c3ccccc3)nc3ccccc23)s1", "Potency": "inactive"}
{"smiles": "Cc1ccc(S(=O)(=O)NCCSC(C)(C)C)cc1", "Potency": "inactive"}
{"smiles": "O=[N+]([O-])c1cc2ccccc2nc1-c1ccccc1", "Potency": "inactive"}
{"smiles": "Cc1cc(C)n(CC(O)CN(c2ccccc2)S(=O)(=O)c2ccc3ccccc3c2)n1", "note": "(centres undefined)", "Potency": "23.1 µM (active)"}
{"smiles": "CCN(CC(=O)Nc1c(F)cccc1F)C(=O)c1ccc(S(=O)(=O)N2CCCCC2)cc1", "Potency": "inactive"}
{"smiles": "COc1ccc(NC(=O)Cn2ncn3c(cc4ccccc43)c2=O)c(OC)c1OC", "Potency": "inactive"}
{"smiles": "CCN(CC(=O)Nc1cc(Cl)ccc1C)C(=O)CN1C(=O)NC2(CCCC2)C1=O", "Potency": "inactive"}
{"smiles": "CC(C)(C)NC(=O)CN1CCC(NC(=O)C23CC4CC(CC(C4)C2)C3)CC1", "Potency": "inactive"}
{"smiles": "Cc1cc(Br)ccc1NC(=O)c1cnc(N2CCN(c3ccccn3)CC2)c2ccccc12", "Potency": "13 µM (active)"}
{"smiles": "CO/N=C(\\C(=O)N[C@@H]1C(=O)N2C(C(=O)O)=CCS[C@H]12)c1csc(N)n1", "Potency": "inactive"}
{"smiles": "C=CCOc1c(Br)cc(/C=N\\n2nnnc2N)cc1OC", "Potency": "inactive"}
{"smiles": "Cc1ccc(C)c(NC(=O)C2CC(=O)N(C(C)C)C2)c1", "note": "(centres undefined)", "Potency": "inactive"}
{"smiles": "COc1ccc(-c2c(C)nn3c(N4CCC(C(=O)NCCC(C)C)CC4)cc(C)nc23)cc1OC", "Potency": "inactive"}
{"smiles": "CC1(C(=O)NS(=O)(=O)c2ccccc2)CCN1C(=O)C1CCCCC1", "note": "(centres undefined)", "Potency": "inactive"}
{"smiles": "CCCS(=O)(=O)Nc1c(C(=O)O)[nH]c2ccccc12", "Potency": "inactive"}
